# Laboratory results: ChEMBL document CHEMBL4513216, “Probing the Open Global Health Chemical Diversity Library for Multistage-Active Starting Points for Next-Generation Antimalarials” (ACS Infect Dis, 2020)
# In all, about 69,000 compounds went through this assay and about 8,600 (12%) showed an effect of 50% or more. The sample as a whole holds a higher share of strong results than the screen did.
# Test system: Plasmodium berghei
# Assay: Screen against P. berghei liver stage (PbLuc), transformed with Luciferase, at 10uM
# Assay type: functional, HepG2
# Conditions: tested at 10 uM
row,SMILES,INHIBITION
1,O=S1(=O)CCC(S(=O)(=O)c2cccc(S(=O)(=O)N3CCOCC3)c2)C1 (configuration not stated),58.9%
2,COc1ccccc1C(O)CNc1nccc(-c2ccc(C)nc2C)n1 (configuration not stated),0.868%
3,Cc1cc(O)nc(C2CCCN(CCO)C2)n1 (configuration not stated),-0.232%
4,CN(C)C(=O)N1C[C@@H]2CCCO[C@@H]2[C@H](N(C)Cc2ccco2)C1,41.8%
5,Cc1ccc2c(c1)C(N1CCOCC1)CC21CCNCC1 (configuration not stated),38.5%
6,CC1COCCN1Cc1nc(-c2cccs2)no1 (configuration not stated),22.9%
7,CCOc1ccc(S(=O)(=O)C(C)C(=O)Nc2cc(C)no2)cc1 (configuration not stated),-11.9%
8,Cc1csc(CNc2cccc(OCCN3CCCC3)c2)n1,28%
9,O=S1(=O)CCN2C(=N1)Oc1ccc(S(=O)(=O)N3CCCC3)cc12,86.6%
10,Cc1cc(O)c(OCC(=O)Nc2nccs2)cn1,-18%
11,Cc1cccc(N2CC[C@H]3CO[C@H](CN(C)Cc4ccco4)[C@H]3C2)n1,46.4%
12,O=C1NCC[C@]12CN(Cc1cccnc1)C[C@H]2c1ccccc1,-3.77%
13,CC(C)(CO)Nc1c(NCc2ccccn2)c(=O)c1=O,6.34%
14,OC1CCCN(CCNc2ncc(Cl)cc2F)C1 (configuration not stated),22.1%
15,Cc1csc(C(Cc2ccsc2)NC(=O)CN(C)Cc2ccccn2)n1 (configuration not stated),28.3%
16,COc1ccc(C(=O)Nc2ccccc2C(C)C)c(OC)n1,-17.2%
17,O=C(c1cccc(-n2cccn2)c1)N1CCCOC(CN2CCCC2)C1 (configuration not stated),13.7%
18,COc1cccc(C(=O)N2CCN(C(=O)CCCn3ccnc3)CC2)c1,40.9%
19,CCCc1cncnc1N1CCC2(CCC(=O)N(CCCO)C2)CC1,-43.8%
20,Cc1noc(C(C)N2CCN(c3ccc(C#N)cn3)CC2)n1 (configuration not stated),-5.78%
21,COCC(=O)N1CCCn2c(CN3CCCCC3)nnc2C1,20.1%
22,Cc1csc(C(=O)N2CCC(S(C)(=O)=O)CC2)c1,43.7%
23,CNCc1ccc(Oc2cncc(C)n2)cc1,-1.84%
24,CN1CC(=O)N(c2ccsc2)CC12CCN(C(=O)Nc1ccccc1)C2 (configuration not stated),1.94%
25,COc1ccc2c(c1)sc(=NC(=O)CSCC(=O)Nc1nccs1)n2C,51%
26,Cc1nn(C)c(C)c1C1CCCN1CC(=O)NCc1ccco1 (configuration not stated),7.12%

row,SMILES,INHIBITION
1,CS(=O)(=O)Nc1ccn(Cc2cccc(F)c2)n1,49.1%
2,CN(C(=O)Cn1nc(-c2ccccc2Cl)ccc1=O)C1CCS(=O)(=O)C1 (configuration not stated),48.1%
3,COCc1ccc(CN[C@H]2C[C@@H](Cc3cc(CCO)on3)C2(C)C)o1,30.5%
4,Cc1nc(C)n(C2CCCN(C(=O)CCCc3ccccn3)C2)n1 (configuration not stated),-11.9%
5,CCOCC1CN(C(=O)c2cscn2)Cc2cnn(CC3CC3)c21 (configuration not stated),56.7%
6,Cc1cc(CS(=O)(=O)C(C)C(=O)N(C)c2ccccc2)on1 (configuration not stated),59.4%
7,Cc1nc(CO[C@@H]2CN(Cc3ccc(F)cc3)[C@@H]3COC[C@@H]32)cs1,23.6%
8,Fc1cccc(-c2nnn3c2COC(CNCc2nccs2)C3)c1 (configuration not stated),50.3%
9,CC(=O)NC(=O)C1(CCCc2ccncc2)CCN1 (configuration not stated),12.3%
10,Cc1cc(CN2CCC(CNS(=O)(=O)c3ccccc3F)CC2)c(C)o1,14.4%
11,N#Cc1cc(F)c(N2CCC(NS(=O)(=O)c3cccs3)CC2)c(F)c1,62.9%
12,Cc1noc(C)c1CN1Cc2ccnn2CC(C(=O)NCC2CC2)C1 (configuration not stated),85.8%
13,CC(NC(=O)NCCCn1cccn1)c1ccncc1 (configuration not stated),36.3%
14,CS(=O)(=O)N1CCO[C@H]2[C@@H](Oc3ncccc3F)CC[C@@H]21,32.2%
15,CN(Cc1ccsc1)C(=O)COC(=O)c1cc(Cl)c[nH]1,14.8%
16,CC(C)(C)NC(=O)C1CCCCN1Cc1nccn1CC(F)(F)F (configuration not stated),46.6%
17,CCn1ncc2c1C(COCC1CC1)CN(c1ccncn1)C2 (configuration not stated),-15.1%
18,OC1(CN2CCCC2)CCCN(Cc2ccc(F)cc2Cl)C1 (configuration not stated),13.7%
19,Cn1nnnc1SCCNC1CCN(c2ccc3c(c2)OCO3)CC1,65%
20,Cc1cnn(C2CN(Cc3nc(-c4ccco4)no3)C2)c1,-0.847%
21,CC(C)c1noc(C[S+]([O-])CC(=O)Nc2cc(F)ccc2F)n1 (configuration not stated),56.3%
22,Cc1ccc(S(=O)(=O)NC(=O)COc2cccc(C(N)=O)c2)s1,11.2%
23,CCN1CCC(NC(=O)CN2CCc3c(nc(C4CC4)n3C)C2)CC1,24.8%
24,CC(=O)N(Cc1ncc(C)o1)C1CCN(Cc2cccnc2)C1 (configuration not stated),31.9%
25,Cc1ncsc1CN1CCOC(C)(C(=O)N(C)C)C1 (configuration not stated),21.1%
26,CCOc1ccc(CN2CCN(CCOC)[C@@H]3CS(=O)(=O)C[C@@H]32)cc1,45.8%

row,SMILES,INHIBITION
1,COc1cccc(S(=O)(=O)NC(=O)C2CC(c3ccccc3)=NO2)c1 (configuration not stated),-24.7%
2,Cc1oncc1C(=O)N1CCC2(CC1)CN(S(C)(=O)=O)c1ccccc12,-13.4%
3,O=S(=O)(c1ccccc1F)N1CCC(Oc2cccnn2)CC1,43.3%
4,CC(=O)N(C)Cc1ccccc1NCc1c(C)noc1C,-16.1%
5,CN(C)Cc1cccc(-c2cccnc2C(=O)NCc2ccco2)c1,2.7%
6,CC(=O)N1CCN(C(=O)NCc2ccc(Cl)s2)CC1,42%
7,COc1cc(N2C[C@H]3CN(Cc4ccccn4)C[C@H]3C2)ncn1,85.6%
8,Fc1cnc(N2CCCC3(COCCN(c4nccs4)C3)C2)nc1 (configuration not stated),29.4%
9,CCc1nnc(CN(C)Cc2cccc(C(=O)Nc3ccnn3C)c2)o1,35%
10,CC(C)NC(=O)N1CCOC2(CCCN(c3ncccc3F)C2)C1 (configuration not stated),2.58%
11,CN1C(=O)[C@@H]2CC[C@H]1CN(C(=O)c1nnc3n1CCCCC3)C2,-89.9%
12,Cc1cc(C2CCN(S(=O)(=O)c3cn(C)cn3)CC2)ccn1,17.1%
13,CC(O)c1cccc(OCc2ccon2)c1 (configuration not stated),74.3%
14,O=C(NCc1nn(-c2ccccc2)c2c1CCC2)NC1CCOCC1,-6.11%
15,CCOC1COC2(CCN(CC3CC3)CC2)C1 (configuration not stated),26.7%
16,O=S(=O)(c1cccs1)N1CCCC(c2nccs2)C1 (configuration not stated),-27.4%
17,CCn1nc(C)c2c1cnn2CCNS(=O)(=O)CC,30%
18,O=C(C[S+]([O-])Cc1cccc(Cl)c1)NC1CCCC1 (configuration not stated),15.2%
19,O=C(NCC1CCCO1)c1cc(Sc2ncccn2)ccn1 (configuration not stated),32.8%
20,O=C(CC(F)(F)F)N1C[C@H]2CCN[C@H]2C1,62.3%
21,CN(Cc1cccc(CCN)c1)Cc1cccc2ncccc12,20.3%
22,CCC(=O)N1CCN(CCn2cccn2)c2ncccc2C1,43%
23,Cc1cccc(-c2nccnc2C2CCCN(C)C2)c1 (configuration not stated),16.105%
24,CN1CCN(C(=O)c2cc3c(s2)CCN3C(=O)C2CC2)CC1,-29.8%
25,c1cnc(N2C[C@H]3CCN(CCN4CCCC4)C[C@H]3C2)cn1,57.5%
26,Cc1ccc(CN2CCc3onc(C(=O)NCCN(C)C)c3C2)o1,54.4%

row,SMILES,INHIBITION
1,CC(C)n1c(=O)c2sccc2n(CC(=O)Nc2ccccc2)c1=O,52.4%
2,CC1(C)[C@@H]2CC=C(CN3CCCn4nc(CNS(C)(=O)=O)cc4C3)[C@H]1C2,25.7%
3,CCC(=O)NCCc1cc(N2CCN(C(C)=O)CC2)nc(C2CC2)n1,51.2%
4,N#Cc1cc(F)c(NCCc2ccc(F)cc2)c(F)c1,23.9%
5,CCc1[nH]c2ccc(CNC(=O)Cc3c(C)nc(N)nc3C)cc2c1C,43.9%
6,Cc1ccc(Oc2ncccc2C(=O)N(C)CCCN(C)C)c(C)c1,13.5%
7,COc1ccc2c(ccn2CCC(=O)Nc2n[nH]c(C(C)C)n2)c1,-45.5%
8,Cc1cnn(CCNCc2ccc(S(C)(=O)=O)cc2)c1,-13.1%
9,CC(C)c1nnc2n1CCN(Cc1nc(-c3ccoc3)no1)C2,17.45%
10,Cc1ccc(CN(C)CC2(O)CCCN(C)C2)o1 (configuration not stated),-12.7%
11,O=C(CCC1CCCO1)NCc1ccccc1Cn1cncn1 (configuration not stated),34.7%
12,COc1cc(N2CCc3ncnc(-c4ccncc4)c3CC2)ncn1,33%
13,Cc1ccc(OCCNc2cccc(C(=O)N3CCOCC3)c2)cc1,-17.3%
14,Cc1[nH]ccc1C(=O)N1CCCC(c2ccc(C(=O)O)cc2)C1 (configuration not stated),2.7%
15,COc1ccc(C(C)(C)C)cc1CN1CCn2c(CO)nnc2C1,48.4%
16,CCOc1ccc(CNCC(O)c2ccccc2)cc1Cl (configuration not stated),59.5%
17,COCCO[C@@H]1CCN(c2cc(OC)ncn2)[C@H]1Cc1cnn(C)c1,14.6%
18,Cc1ccsc1CN(CCN(C)C)Cc1ccccn1,35.1%
19,O=C(CCCc1nc(C2CC2)no1)N1CCCC(c2ccn[nH]2)C1 (configuration not stated),52.6%
20,COc1cn(CC(=O)N2CCC(c3ccccc3)CC2)c(C)cc1=O,12.4%
21,COc1ccc(OC)c(C2CCN(Cc3nc(C)n4ccccc34)C2)c1 (configuration not stated),45.8%
22,Cc1nc(CC(=O)N2CCN(CCOc3ccccc3)CC2)cs1,21.8%
23,CCCc1nnsc1C(=O)NCC(O)c1ccoc1 (configuration not stated),15.5%
24,N#Cc1cccc(N2CCC(CO)(CCc3ccccc3)CC2)n1,51.7%
